# Laboratory results: PubChem BioAssay (Tox21)
# Results filed as inconclusive are left out. Calls of active or inactive are those of the source. Calls follow the shape of the dose curve; as a rule, active = well fitted activation curve with a large enough effect in the repeat runs; inconclusive = weak or mixed curves; inactive = flat fitted curve, though single readings scatter.
# Assay: A CellTox Green Cytotoxicity Assay to monitor cytotoxicity in HEK293 cells - 16 hour (AID 1224888); also: nearly all actives have a fitted effect of over 35% in size
# Conditions: CellTox Green fluorescence; series mostly up to 76.8 µM; activity change: at the top concentration
# Text: National Center for Advancing Translational Sciences [NCATS]
# NIH Chemical Genomics Center [NCGC]
# U.S. Environmental Protection Agency [EPA]
# National Institutes of Environmental Health Sciences [NIEHS]
# National Toxicology Program [NTP]
# Cell-based models are critical for drug discovery. Determining the natural cytotoxic effects resulting from test compounds is an essential research activity. A CellTox Green Cytotoxicity Assay to monitor cytotoxicity in real time of continues cell culture during 40 hours of the compound treatment was used to screen Tox21 10K library compounds in Hek293 cells. CellTox Green Cytotoxicity Assay is a nonlytic, homogeneous, biofluorescent method to measure cytotoxicity in cell culture after experimental manipulation. The assay system uses a proprietary asymmetric cyanine dye that is excluded from viable cells but preferentially stains the dead cell's DNA. […] Viable cells produce no appreciable increases in fluorescence. Therefore, the fluorescence signal produced by the binding interaction with dead cell DNA is proportional to cytotoxicity.
# The mixture of Hek293 cell suspension and reagents were dispensed at 600cells/6 ul/well in 1536-well tissue culture treated black solid bottom plates using a Multidrop dispenser. After the assay plates were incubated at a 37 C/5% CO2 incubator for 5 hours, 23 nL of compounds dissolved in DMSO, positive and negative controls was transferred to the assay plate by a pintool work station. The plates were incubated at 37 C for 40 hours. The fluorescence intensity were measured at 0h, 8h, 16h, 24h, 32h and 40h time points using ViewLux plate reader during compound treatment.
# % is scaled to controls: 0 for no effect and ±100 for the full control effect; potency is read from the fitted curve at half-maximal effect.
SMILES,Potency,activity change
Oc1ccc([C@H]2CNCc3c2ccc(O)c3O)cc1O,26.8 µM (active),
COC(=O)c1cc(Oc2ccc(Cl)cc2Cl)ccc1[N+](=O)[O-],,-0.746% (inactive)
COc1ccc2[nH]cc(CCN(C(C)C)C(C)C)c2c1,,-1.29% (inactive)
Nc1nc(N)c(N)c(N)n1,55.2 µM (active),
CCCCON=O,,0.0822% (inactive)
NC1CCC(CC2CCC(N)CC2)CC1 (stereo not given),,-1.95% (inactive)
[Cl][Hg][c]1ccccc1,,18.9% (inactive)
CC(=O)[O][Pb]([c]1ccccc1)([c]1ccccc1)[c]1ccccc1,4.9 µM (active),
c1csc(-c2ccc(-c3cccs3)s2)c1,,1.77% (inactive)
CCCCN(CCCC)C(=S)S,,-0.0851% (inactive)
Cc1ccn2nc(S(=O)(=O)Nc3c(F)cccc3F)nc2n1,,0.175% (inactive)
Cc1ccccc1OP(=O)(Oc1ccccc1C)Oc1ccccc1C,,-1.52% (inactive)
CCN(CC)C(=O)N[C@@H]1C=C2c3cccc4[nH]cc(c34)C[C@@H]2N(C)C1,,"7.49% [at 35.3 µM, hits give high values] (inactive)"
O=C(NC(=O)c1c(F)cccc1F)Nc1ccc(Oc2ccc(C(F)(F)F)cc2Cl)cc1F,,1.27% (inactive)
CC1(C)[C@H](/C=C2\CCSC2=O)[C@@H]1C(=O)OCc1coc(Cc2ccccc2)c1,,16.4% (inactive)
C[N+]1(C)[C@@H]2CC[C@H]1CC(OC(=O)C(CO)c1ccccc1)C2 (stereo not given in full),,"-7.45% [at 35.3 µM, hits give high values] (inactive)"
CC(Cc1ccc(OCC(=O)O)cc1)NCC(O)c1csc(C(F)(F)F)n1 (stereo not given),,-1.03% (inactive)
CCCCc1ccccc1,,-0.0924% (inactive)
CCCCN(CCCC)C(=S)[S-].CCCCN(CCCC)C(=S)[S-].[Ni+2],,"-1.73% [at 35.3 µM, hits give high values] (inactive)"
CCCCC/C=C\C/C=C\C/C=C\C/C=C\CCCC(=O)NCC(=O)O,,"5.44% [at 35.3 µM, hits give high values] (inactive)"

SMILES,Potency,activity change
Oc1cc(Cl)c(Cl)c(Cl)c1Cl,,18.8% (inactive)
CC(=O)[O-].CC(=O)[O-].O.O.[Zn+2],,1.23% (inactive)
O=S(=O)(O)F,,10.1% (inactive)
CCC[CH2][Sn]([CH2]CCC)([CH2]CCC)[CH2]CCC,24.5 µM (active),
C#CC1(O)CCCCC1,,13% (inactive)
CC(C)=CC1C(C(=O)OC(C#N)c2cccc(Oc3ccccc3)c2)C1(C)C (stereo not given),,6.38% (inactive)
BrCCCBr,,-10.3% (inactive)
CC(=O)[O-].CC(=O)[O-].O.O.O.[Pb+2],,-5.09% (inactive)
CCCN,,-1.72% (inactive)
Brc1ccc(Oc2ccc(Br)cc2Br)c(Br)c1,,-1.63% (inactive)
CCN(CC)CCc1c[nH]c2ccccc12,,-6.85% (inactive)
CCOP(=O)(OCC)Oc1cc(C)nc(C(C)C)n1,,-8.09% (inactive)
CCN(CC)C(=S)S,inactive,
CC(C)Br,,-6.43% (inactive)
CN/C(=N\[N+](=O)[O-])NCc1cnc(Cl)s1,,2.41% (inactive)
CN1C(=O)[C@@H](NC(=O)c2cc3ccccc3[nH]2)N=C(c2ccccc2)c2ccccc21,,"-1.72% [at 35.3 µM, hits give high values] (inactive)"
N#CSCc1ccccc1,,-4.66% (inactive)
CCC(C)Nc1c([N+](=O)[O-])cc(C(C)(C)C)cc1[N+](=O)[O-] (stereo not given),,1.36% (inactive)
O.O.O.O.O.O.O.O=S(=O)([O-])[O-].[Co+2],,-17.2% (inactive)
CCC1(CC)C(=O)N=C(O)NC1=O,,8.98% (inactive)
